Assay results reported in PubChem BioAssay (NCATS).
Records with an inconclusive call do not appear. Activity calls are given as the source filed them. Calls come from the whole dose curve; as a rule, active = well fitted curve in the direction sought with a large enough effect; inconclusive = small, poorly fitted or top-dose-only effect, or another doubt; inactive = no such curve, though single readings can be large; an effect the other way counts as inactive or inconclusive.

What was measured:
[1] = Cell Viability - H-4-II-E (AID 543); note: % is set by controls: 0 for no effect and ±100 for the full control effect; nearly all actives have a fitted effect of over 35% in size
Outline: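 Cells seeded at 1500 per well and rested 5 hr; compounds added; 40 hr incubation at 37 °C; CellTiter-Glo added, 20 min at room temperature; luminescence read. Hill-equation fits gave AC50.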

[2] = Cell Viability - SH-SY5Y (AID 544); conditions: SH-SY5Y neuroblastoma cell viability; viability change, negative = cytotoxic: at 92.2 µM (top of the series); note: nearly all actives have a fitted effect of over 55% in size
Outline: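 Cells were plated at 1500 per well and allowed 5 hr at 37 °C. Compounds were added across a concentration range and incubated 40 hr at 37 °C. CellTiter-Glo was added for 20 min at room temperature before luminescence reading.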

[3] = Cell Viability - Renal Proximal Tubule (AID 545); note: nearly all actives have a fitted effect of over 40% in size
Outline: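 In this qHTS format, normal rat kidney-derived proximal tubule cells in complete culture medium receive compound titrations, then sit 40 hours at 37 °C before luciferase-based ATP quantitation; potency is reported as AC50 from concentration-response curves.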

[4] = Cell Viability - Mesenchymal (AID 546);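 note: cells exposed to compound for 40 hours before reading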
Outline: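 CellTiter-Glo luminescence (intracellular ATP, 20 min room temperature) after 40 hr compound exposure at 37 °C of 1000 glomerulus-derived human kidney mesenchymal cells/well; AC50 values obtained by fitting qHTS concentration-response data to the Hill equation.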

[5] = Cellular Toxicity (caspase-3) HepG2 (AID 654);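 note: cells exposed to compound for 16 hours before reading; 0% = DMSO alone and 100% = caspase signal from 100 µM tamoxifen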
Outline: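 Caspase 3/7 activation in HepG2 is measured as rising luminescence after a 16 hr treatment at 37 °C. Values are scaled between DMSO basal and 100 uM tamoxifen, and AC50 is fitted with the Hill equation.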

[6] = Cellular Toxicity (caspase-3) Jurkat (AID 655); conditions: Jurkat caspase-3 activation, luminescence; caspase-3 activation: at 92.2 µM (top of the series), DMSO = 0%, tamoxifen = 100%;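 note: cells exposed to compound for 16 h at 37 °C before reading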
Outline: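 qHTS in human Jurkat T-cell leukemia line: 16 hr compound treatment at 37 °C, caspase-3/7 activity measured by Caspase-Glo luminescence. AC50 derived from Hill equation.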

[7] = Cellular Toxicity (caspase-3) HUV-EC-C (AID 656)
Outline: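 Concentration-dependent caspase 3/7 induction was assessed in HUV-EC-C cells exposed for 16 hours. Data scaled between DMSO and tamoxifen (100 uM) controls.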

[8] = Cellular Toxicity (caspase-3) SHSY5Y (AID 657);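 note: cells exposed to compound for 16 hours at 37 °C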
Outline: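 Readout: caspase-cleaved peptide-aminoluciferin substrate driving luciferase light in SH-SY5Y neuroblastoma cells after 16 h treatment. Response normalized to DMSO and 10 uM staurosporine controls.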

[9] = Cellular Toxicity (caspase-3) BJ (AID 658);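 note: 0% = DMSO basal and 100% = 10 µM staurosporine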
Outline: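 Caspase-Glo 3/7 luminescence, read 1 hr after reagent at room temperature, in normal BJ fibroblasts exposed 16 hours at 37 °C. AC50 values from Hill-equation concentration-response, scaled between DMSO basal and 10 uM staurosporine as 100%.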

[10] = Cellular Toxicity (caspase-3) MRC-5 (AID 659);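 note: 0% = DMSO basal and 100% = 10 µM staurosporine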
Outline: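 Luminescent Caspase-Glo 3/7 read-out (1 h, room temperature) after a 16 h, 37 °C compound exposure of MRC-5 lung fibroblasts at 1500 cells/well. Concentration-response AC50 from Hill equation; 0% DMSO, 100% 10 uM staurosporine.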

C=CCCCC
inactive: Potency [1] | Potency [2] | Potency [3] | Potency [4] | Potency [5] | caspase-3 activation [6] 0.169% | outcome [7] | outcome [8] | outcome [9] | outcome [10]

CCOC(=O)C(C)C(C)=O (stereo not given)
inactive: Potency [1] | Potency [2] | Potency [3] | Potency [4] | Potency [5] | caspase-3 activation [6] 3.08% | outcome [7] | outcome [8] | outcome [9] | outcome [10]

BrC/C=C/CBr
inactive: Potency [1] | Potency [2] | Potency [3] | Potency [4] | Potency [5] | caspase-3 activation [6] 1.67% | outcome [7] | outcome [8] | outcome [9] | outcome [10]

CC(O)COC(C)(C)C (stereo not given)
inactive: Potency [1] | Potency [2] | Potency [3] | Potency [4] | Potency [5] | caspase-3 activation [6] 0.633% | outcome [7] | outcome [8] | outcome [9] | outcome [10]

CCc1ccccc1
inactive: Potency [1] | Potency [2] | Potency [3] | Potency [4] | Potency [5] | caspase-3 activation [6] 1.71% | outcome [7] | outcome [8] | outcome [9] | outcome [10]

[O-]/[N+](=N\O)c1ccccc1
inactive: Potency [1] | Potency [2] | Potency [3] | Potency [4] | Potency [5] | caspase-3 activation [6] -1.18% | outcome [7] | outcome [8] | outcome [9] | outcome [10]

O=[N+]([O-])c1ccc(NCCO)c(OCCO)c1
inactive: Potency [1] | Potency [2] | Potency [3] | Potency [4] | Potency [5] | caspase-3 activation [6] 3.12% | outcome [7] | outcome [8] | outcome [9] | outcome [10]

NC(=S)NNC(N)=S
inactive: Potency [1] | Potency [2] | Potency [3] | Potency [4] | Potency [5] | caspase-3 activation [6] 0.7% | outcome [7] | outcome [8] | outcome [9] | outcome [10]

CC(C)(C)c1ccc(OCC2CO2)cc1 (stereo not given)
inactive: Potency [1] | Potency [2] | Potency [3] | Potency [4] | Potency [5] | caspase-3 activation [6] 15.6% | outcome [7] | outcome [8] | outcome [9] | outcome [10]

Cc1cccc([N+](=O)[O-])c1C(=O)O
inactive: Potency [1] | Potency [2] | Potency [3] | Potency [4] | Potency [5] | caspase-3 activation [6] 0.48% | outcome [7] | outcome [8] | outcome [9] | outcome [10]

CC(N)CN (stereo not given)
inactive: Potency [1] | Potency [2] | Potency [3] | Potency [4] | Potency [5] | caspase-3 activation [6] 2.43% | outcome [7] | outcome [8] | outcome [9] | outcome [10]

OC(CCl)CCl
inactive: Potency [1] | Potency [2] | Potency [3] | Potency [4] | Potency [5] | caspase-3 activation [6] 0.028% | outcome [7] | outcome [8] | outcome [9] | outcome [10]

NC(N)=S
inactive: Potency [1] | Potency [2] | Potency [3] | Potency [4] | Potency [5] | caspase-3 activation [6] 0.321% | outcome [7] | outcome [8] | outcome [9] | outcome [10]

C=CCCC
inactive: Potency [1] | Potency [2] | Potency [3] | Potency [4] | Potency [5] | caspase-3 activation [6] -0.379% | outcome [7] | outcome [8] | outcome [9] | outcome [10]

CC(O)CC(C)O (stereo not given)
inactive: Potency [1] | Potency [2] | Potency [3] | Potency [4] | Potency [5] | caspase-3 activation [6] 0.345% | outcome [7] | outcome [8] | outcome [9] | outcome [10]

CCCCCCCN
inactive: Potency [1] | Potency [2] | Potency [3] | Potency [4] | Potency [5] | caspase-3 activation [6] -1.01% | outcome [7] | outcome [8] | outcome [9] | outcome [10]

CCCCC=O
inactive: Potency [1] | Potency [2] | Potency [3] | Potency [4] | Potency [5] | caspase-3 activation [6] -1.47% | outcome [7] | outcome [8] | outcome [9] | outcome [10]

CCCCCCC=O
inactive: Potency [1] | Potency [2] | Potency [3] | Potency [4] | Potency [5] | caspase-3 activation [6] 0.767% | outcome [7] | outcome [8] | outcome [9] | outcome [10]

C=Cc1ccc(C=C)cc1
inactive: Potency [1] | Potency [2] | Potency [3] | Potency [4] | Potency [5] | caspase-3 activation [6] -0.456% | outcome [7] | outcome [8] | outcome [9] | outcome [10]

CC(C)=C1CCC(C)CC1=O (stereo not given)
inactive: Potency [1] | Potency [2] | Potency [3] | Potency [4] | Potency [5] | caspase-3 activation [6] -1.31% | outcome [7] | outcome [8] | outcome [9] | outcome [10]

CC(C)N(C)C
inactive: Potency [1] | Potency [2] | Potency [3] | Potency [4] | Potency [5] | caspase-3 activation [6] -0.157% | outcome [7] | outcome [8] | outcome [9] | outcome [10]

Nc1cccc([N+](=O)[O-])c1
inactive: Potency [1] | Potency [2] | Potency [3] | Potency [4] | Potency [5] | caspase-3 activation [6] 0.664% | outcome [7] | outcome [8] | outcome [9] | outcome [10]

C[C@@H]1CC2(OC3C[C@@]4(C)C5=CC[C@H]6C(C)(C)C(O[C@@H]7OC[C@@H](O)[C@H](O)[C@H]7O)CC[C@@]67C[C@@]57CC[C@]4(C)C31)OC(O)C1(C)OC21 (stereo not given in full)
inactive: Potency [1] | Potency [2] | Potency [3] | Potency [4] | Potency [5] | caspase-3 activation [6] 2.56% | outcome [7] | outcome [8] | outcome [9] | outcome [10]

CCCCCCCCCCCCC1CO1 (stereo not given)
inactive: Potency [1] | Potency [2] | Potency [3] | Potency [4] | Potency [5] | caspase-3 activation [6] -0.853% | outcome [7] | outcome [8] | outcome [9] | outcome [10]

COc1cccc2sc(N)nc12
inactive: Potency [1] | Potency [2] | Potency [3] | Potency [4] | Potency [5] | caspase-3 activation [6] -0.447% | outcome [7] | outcome [8] | outcome [9] | outcome [10]

ClCCl
inactive: Potency [1] | Potency [2] | Potency [3] | Potency [4] | Potency [5] | caspase-3 activation [6] 1.06% | outcome [7] | outcome [8] | outcome [9] | outcome [10]

CCCCC(CC)COCC1CO1 (stereo not given)
inactive: Potency [1] | Potency [2] | Potency [3] | Potency [4] | Potency [5] | caspase-3 activation [6] -3.18% | outcome [7] | outcome [8] | outcome [9] | outcome [10]

CCCCCCO
inactive: Potency [1] | Potency [2] | Potency [3] | Potency [4] | Potency [5] | caspase-3 activation [6] -0.00564% | outcome [7] | outcome [8] | outcome [9] | outcome [10]

CCCCC(CC)CNCC(CC)CCCC (stereo not given)
inactive: Potency [1] | Potency [2] | Potency [3] | Potency [4] | Potency [5] | caspase-3 activation [6] 1.24% | outcome [7] | outcome [8] | outcome [9] | outcome [10]

O=[N+]([O-])c1cccc(Cl)c1
inactive: Potency [1] | Potency [2] | Potency [3] | Potency [4] | Potency [5] | caspase-3 activation [6] -3.2% | outcome [7] | outcome [8] | outcome [9] | outcome [10]

O=C(O)c1ccc(Cl)c(Cl)c1
inactive: Potency [1] | Potency [2] | Potency [3] | Potency [4] | Potency [5] | caspase-3 activation [6] -1.55% | outcome [7] | outcome [8] | outcome [9] | outcome [10]

C=C(C)C(N)=O
inactive: Potency [1] | Potency [2] | Potency [3] | Potency [4] | Potency [5] | caspase-3 activation [6] -0.182% | outcome [7] | outcome [8] | outcome [9] | outcome [10]

CC(=O)c1cccc([N+](=O)[O-])c1
inactive: Potency [1] | Potency [2] | Potency [3] | Potency [4] | Potency [5] | caspase-3 activation [6] -0.656% | outcome [7] | outcome [8] | outcome [9] | outcome [10]

O=[N+]([O-])c1ccc(Cl)cc1Cl
inactive: Potency [1] | Potency [2] | Potency [3] | Potency [4] | Potency [5] | caspase-3 activation [6] 1.63% | outcome [7] | outcome [8] | outcome [9] | outcome [10]

NCCCCCCN
inactive: Potency [1] | Potency [2] | Potency [3] | Potency [4] | Potency [5] | caspase-3 activation [6] -1.28% | outcome [7] | outcome [8] | outcome [9] | outcome [10]

COc1ccc(N)c(OC)c1
inactive: Potency [1] | Potency [2] | Potency [3] | Potency [4] | Potency [5] | caspase-3 activation [6] 0.6% | outcome [7] | outcome [8] | outcome [9] | outcome [10]
